The panel holds about 83,000 compounds, 20% with a hit somewhere; the sample as a whole holds those more often.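 Note: values are percent growth. 100 is the growth of untreated cells, values between 100 and 0 indicate rising inhibition; between -100 and 0 indicates cell death.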 Unmarked numbers belong to inactive results. Activity calls are given as the source filed them. The calls were made as follows: active = growth percent below 10; inactive = the rest.
Columns and labels:
Experiment in all cases: NCI-60 one-dose screen, 48 h (100 = growth as untreated, 0 = no growth, -100 = all killed)
NCI-H23 lung = settings: 10 µM unless noted
NCI-H226 lung = settings: 10 µM unless noted
NCI-H322M lung = settings: 10 µM unless noted
HOP-62 NSCLC = settings: 10 µM unless noted
NCI-H460 lung = settings: 10 µM unless noted
NCI-H522 lung = settings: 10 µM unless noted
A549/ATCC NSCLC = settings: 10 µM unless noted
786-0 renal = settings: 10 µM unless noted
COLO 205 colon = settings: 10 µM unless noted
DU-145 prostate = settings: 10 µM unless noted
K-562 leukemia = settings: 10 µM unless noted
MDA-MB-231 breast = settings: 10 µM unless noted
RXF 393 renal = settings: 10 µM unless noted
SF-268 CNS = settings: 10 µM unless noted
SF-295 CNS = settings: 10 µM unless noted
SF-539 CNS = settings: 10 µM unless noted
UACC-257 melanoma = settings: 10 µM unless noted
M14 melanoma = settings: 10 µM unless noted
MALME-3M melanoma = settings: 10 µM unless noted
HOP-92 NSCLC = settings: 10 µM

SMILES | growth (NCI-H23 lung) [%] | growth (NCI-H226 lung) | growth (NCI-H322M lung) [%] | growth (HOP-62 NSCLC) [%] | growth (NCI-H460 lung) | growth (NCI-H522 lung) | growth (A549/ATCC NSCLC) | growth (786-0 renal) [%] | growth (COLO 205 colon) | growth (DU-145 prostate) [%] | growth (K-562 leukemia) | growth (MDA-MB-231 breast) [%] | growth (RXF 393 renal) | growth (SF-268 CNS) [%] | growth (SF-295 CNS) | growth (SF-539 CNS) | growth (UACC-257 melanoma) [%] | growth (M14 melanoma) | growth (MALME-3M melanoma) [%] | growth (HOP-92 NSCLC) [%]
CC(C)(C)c1ccc(C(=O)Nc2sc3c(c2C(N)=O)CCC(O)C3)cc1 (stereo unspecified) | 66.5 | 68.7% | 58.1 | 63 | 17% | 31.2% | 39.6% | 15.4 | 6.84% (active) | 58.6 | 6.74% (active) | 65.6 | 44.5% | 63.2 | -1.38% (active) | 23.3% | 36.8 | -3.35% (active) |  | 
CNC1CCc2c(sc(NC(=O)c3ccc(C(C)(C)C)cc3)c2C(N)=O)C1 (stereo unspecified) | 74.3 | 77.3% | 66.4 | 38.4 | 2.17% (active) | 61.6% | 31% | 24.9 | -47.1% (active) | 44.7 | -10% (active) | 56.8 | 59.5% | 79 | -70.9% (active) | 75.8% | 56.2 | 52.8% |  | 
O=S(=O)(Nc1cccc2ccccc12)c1ccc(-c2cnc(C3CC3)o2)cc1 | 23.2 | 64.6% | 40.4 | 39.3 | 11.2% | 21.9% | 27.2% | 50.2 |  | 15.3 | 8.55% (active) | 27.6 | 7.94% (active) | 55.5 | 0.665% (active) | 7.47% (active) | 69 | 14.5% | 61.4 | 
O=C(CN1CCN(c2cc(=O)n(-c3ccccc3)c3ccccc23)CC1)Nc1cccc(C(F)(F)F)c1 | 55.5 | 56.6% | 82.4 | 70.6 | 57.9% | 56.5% | 51.8% | 80.5 | 68.5% | 64.7 | 23.4% | 68.7 | 62.2% | 66.2 | 59% | 71.5% | 38.8 | 60.5% |  | 
O=C(CSc1nnc(-c2ccc(Cl)cc2)n1-c1ccccc1)Nc1cccc(Cl)c1 | 49.5 | 46.3% | 55.5 | 104 | 47.9% | 69.8% | 25.7% | 28.1 |  | 64.6 | 61.9% | 36.3 | 70.8% | 76.1 | 27.2% | 50.9% | 90.4 | 72.8% | 75.9 | 
NC(N)=Nc1ccc(Nc2cccc(Oc3ccc(Cl)c(C(F)(F)F)c3)c2)cn1 | 32 | 36.5% | 52.9 | 17.4 | -71.3% (active) | 18% | 19.9% | 54.3 | -48.7% (active) | 38.3 | -48.8% (active) | 47.5 | 56.6% | 53.6 | 23.8% | 78.5% | 31.9 | 41.2% |  | 
COc1cccc(C(=O)Nc2cccc(C#Cc3cccc4[nH]nc(N)c34)c2)c1 | 66.7 | 49.2% | 84.2 | 63.4 | 44.8% | 21.1% | 51.1% | 80.2 | 67.6% | 70.8 |  | 38.6 | -19.5% (active) | 53 | 54.9% | 36.1% | 82.8 | 32.6% | 79.4 | 
COc1cc2nc(Cl)nc(Nc3cccc(C4=Nc5c(N)nc(N)nc5NC(c5ccccc5)C4)c3)c2cc1OC (stereo unspecified) | 83.5 | 86.9% | 92.9 | 39.6 | 87.4% | 76.5% | 87.5% | 77.5 | 99.8% | 85.9 | 6.71% (active) | 90.4 | 84.5% | 84.3 | 75.8% | 99.8% | 108 | 90.1% |  | 
CCO/C=N/C1=C(C#N)C(c2ccc(Cl)cc2)c2sc3c(CC)cccc3c2O1 (stereo unspecified) | 22 | 54.7% | 43.3 | 45.1 | 9.19% (active) | 7.65% (active) |  | 41.9 |  | 13.6 | 11.4% | 37.2 | -27.7% (active) | 58.3 | -12.1% (active) | -3.86% (active) | 70.3 | 8.6% (active) |  | 
CN1c2ccccc2Sc2cc(C=C(C#N)C#N)ccc21 | 89.3 | -31.4% (active) | 97.3 | 90.4 | 97.9% | 91.8% |  | 105 |  | 110 | 101% | 92.3 | 92.1% | 105 | 103% | 101% | 97.5 | 96% | 98.3 | 
COc1cc(-c2ccc3ncnc(NCc4ccccc4)c3c2)cnc1OC | 67 | 68.3% | 26.3 | 36.2 | 69.1% |  | 38.6% | 44.8 | 87.6% | 24.3 | 85.2% | 41.5 | -18.3% (active) | 46.5 | 55.1% | 48.7% | 75.7 | 86.2% | 94.9 | 
O=C1Nc2ccccc2/C1=C/c1ccc(COCC2CO2)n1-c1ccc(O)cc1 (stereo unspecified) | 100 | 109% | 107 | 105 |  | 93.5% | 104% | 103 | 116% | 111 | 107% | 94.9 |  | 98.7 | 109% | 96.8% | 102 |  | 62.9 | 124
Nc1nc(Nc2ccccc2SSc2ccccc2Nc2nc(N)nc(-c3ccccc3)n2)nc(-c2ccccc2)n1 | 50.8 | 59% | 92.4 | 17.1 | 53.2% |  | 3.73% (active) | 68.2 | 115% | 69.4 | 62.6% | 62.6 | 50.2% | 49 | 26.1% | 96.2% | 108 | 91.9% | 104 | 
CCCn1cnc2c(c1=N)C(c1ccc(Cl)cc1)c1sc3c(CC)cccc3c1O2 (stereo unspecified) | 19.2 | 57.7% | 45.8 | 31.1 | 7.5% (active) | -25.7% (active) |  | 30 | -14.3% (active) | 13.7 | 11.3% | 30.8 | -22.5% (active) | 45.4 | -12.8% (active) | -19.7% (active) | 83.9 | 2.63% (active) | 55.6 | 
Nn1c(N/N=C/c2nc3ccccc3s2)n[nH]c1=S | 91.8 | 104% | 109 | 74.8 |  |  | 95.3% | 96.1 | 115% | 97.5 | 108% | 88.2 | 83.9% | 93.2 | 105% | 103% | 109 | 111% | 109 | 98.7
O=C(Nc1ccc(N=Cc2c(O)[nH]c3ccccc23)cc1)Nc1nccs1 | 37.8 | 30% | 52.8 | 37.3 | 16.8% |  | 56.6% | 52.9 | 25.7% | 40.5 | 17.3% | 47.9 | -20.5% (active) | 77.2 | 70.6% | 33.6% | 71.6 | 18.5% | 46.9 | 
CCc1cccc2c3c(sc12)C(c1ccc(Cl)cc1)C(C#N)=C(/N=C/c1ccc(Cl)cc1)O3 (stereo unspecified) | 17.1 | 53.3% | 37.3 | 37 | 7.17% (active) | 10.8% | 33.8% | 39.5 |  | 12.1 | 10% | 33.8 | -31% (active) | 58.3 | -22.7% (active) | -7.57% (active) | 60.4 | 1.34% (active) |  | 
